Reference: PubChem BioAssay AID720513 (Broad Institute, 2013)
About 480 (23%) of roughly 2,100 compounds were called active. Another 5% or so got no clear call; they are omitted.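 How the source made its calls: active means fitted curve reaches 40% activation at or below the top valid concentration, in every replicate test; inconclusive means replicate tests disagree on the call; inactive means the rest, including activity in the opposite direction.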 Only a sample is shown. Potency and affinity values are given separately.

experiment: activators raising PGC1a acetylation in cells, dose response, cell-based, cherry-picked samples, set 6 (AID 720513); conditions: U2OS PGC1a acetylation AlphaLISA, overnight, 0 = neutral, -100 = inhibitor control; series mostly up to 19.5 µM;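 further: cells made to overexpress flag tagged PGC1a plus GCN5 acetyltransferase by viral infection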

outcome, inactive:
COc1ccc(NC(=O)Nc2ccc3c(c2)C(=O)N([C@H](C)CO)C[C@H](C)[C@@H](CN(C)S(=O)(=O)c2ccc(Cl)cc2)O3)cc1
C=C1CCN(c2ccc(C(=O)NCc3ccccc3)cc2[N+](=O)[O-])CC1
C[C@H]1CN([C@@H](C)CO)C(=O)Cc2cc(NS(=O)(=O)c3ccc(Cl)cc3)ccc2O[C@H]1CN(C)Cc1ccc(-c2ccccc2)cc1
O=C(Nc1ccc(Cl)c(Cl)c1)N[C@@H]1CC[C@H](CCn2cc(C3CC3)nn2)O[C@H]1CO
O=S(=O)(N[C@@H]1CC[C@@H](CCNS(=O)(=O)c2ccccc2Cl)O[C@H]1CO)c1ccccc1
C[C@@H]1CN([C@@H](C)CO)S(=O)(=O)c2ccc(-c3ccc(C#N)cc3)cc2O[C@H]1CN(C)C(=O)CN(C)C
CC(C)C#Cc1cnc2c(c1)C(=O)N([C@@H](C)CO)C[C@@H](C)[C@@H](CN(C)C(=O)CN1CCOCC1)O2
CCCN(CC)c1ncnc2[nH]ncc12
CCCOC1CCCN(C(=O)c2cc(Cl)c(Cl)cc2C(=O)O)C1 (stereo not drawn)
COc1ccc(-n2nc(C#N)c(Cl)cc2=O)cc1
Cc1ccc(N2C(=O)c3ccccc3NC2C(C)Cc2ccc3c(c2)OCO3)cc1 (stereo not drawn)
C[C@H](CO)N1C[C@H](C)[C@H](CN(C)Cc2ccc(Oc3ccccc3)cc2)Oc2c(NC(=O)Nc3ccc4c(c3)OCO4)cccc2C1=O
Cc1ccc(S(=O)(=O)N(C)C[C@@H]2OCCCC[C@H](C)Oc3ccc(NS(C)(=O)=O)cc3C(=O)N([C@@H](C)CO)C[C@@H]2C)cc1
Cc1nc2ccccc2n2c(O)c(CC(=O)O)cc12
Cc1ccc(S(=O)(=O)N(C)C[C@H]2OCCCC[C@H](C)Oc3ccc(N(C)C)cc3C(=O)N([C@H](C)CO)C[C@@H]2C)cc1
C(=C\c1ccccc1)/CN1CCN(C(c2ccnc3ccccc23)c2nnnn2C2CCCCC2)CC1 (stereo not drawn)
COc1cccc(CNC(=O)CCC2CCCN(Cc3ccc(OC(F)F)cc3)C2)c1 (stereo not drawn)
COc1ccc(C[C@@H]2OC3(C=CC(=O)C=C3)O[C@H]2Cc2ccc(OC)cc2)cc1
CC(=O)N(CCC(Cc1ccccc1)c1ccc2c(c1)OCO2)Cc1ccccc1F (stereo not drawn)
O=C(CN1CCOCC1)N[C@H]1CC[C@H](CCNC(=O)Nc2cc(F)ccc2F)O[C@H]1CO
Cn1c(C(C#N)C(=O)c2sc3ccccc3c2Cl)nc2ccccc21 (stereo not drawn)
CCC(=O)N1CCN(c2ccc(Cl)cc2NC(=O)c2ccc([N+](=O)[O-])o2)CC1
Cc1cccc(N2CCN(CC3CCCCC3)CC2)c1C
CN1CCN(c2ccc([N+](=O)[O-])cc2C(=O)Nc2ccccc2)CC1
CC1CCCN(C(=O)Cc2ccc(F)cc2)C1 (stereo not drawn)
CC(c1ccccc1)C1CC(=O)N(c2ccc([N+](=O)[O-])cc2)C1=O (stereo not drawn)
Cc1ccc(N2CCN(CC(O)COC3CCCCC3)CC2)cc1 (stereo not drawn)
CC(C)C(NC(=O)c1ccc(C(C)(C)C)cc1)C(=O)O (stereo not drawn)
C[C@@H]1CCCCO[C@H](CN(C)C(=O)NC2CCCCC2)[C@@H](C)CN([C@@H](C)CO)C(=O)c2cc(NC(=O)NC3CCCCC3)ccc2O1
N#Cc1c(-c2ccccc2)c(-c2ccccc2)nn(CC(=O)NNC(=O)Nc2ccc(Cl)cc2)c1=O
O=C(c1nc2nc(-c3ccccc3)cc(C(F)(F)F)n2n1)N1CCCCC1
CC[C@H](C)[C@H](NC(=O)c1ccc(Cl)cc1)C(=O)OCC(=O)c1ccc2c(c1)NC(=O)CO2
OCC1(Cc2ccc(F)cc2F)CCCN(Cc2ccc(Cl)cc2)C1 (stereo not drawn)
COc1cccc(CN2CCC(CO)(CC3CCCCO3)CC2)c1 (stereo not drawn)
N#Cc1cccc(-c2ccc(C3[C@@H]4CN(Cc5ccccc5F)C[C@H]3N4)cc2)c1 (stereo partly drawn)
COc1cccc(C2c3[nH]c4ccccc4c3CCN2Cc2cnc(C)s2)c1OC (stereo not drawn)
CCc1nccn1S(=O)(=O)c1cc(C)c(OC)cc1C
COc1ccc(NC(=O)N[C@H]2CC[C@@H](CCn3cc(-c4ccccc4F)nn3)O[C@H]2CO)cc1
CCOC(=O)c1ccc(NC(=O)CCS(=O)(=O)c2ccc(Br)s2)cc1
CN(C)S(=O)(=O)c1cc(NC(=O)CN2CCc3ccccc32)ccc1Cl
CC(C(=O)N1CCc2ccccc2C1)N(c1ccccc1)S(C)(=O)=O (stereo not drawn)
CCOC(=O)c1cnn(-c2ccccc2)c1-n1cccc1C(=O)C(=O)Nc1ccc(F)cc1
Cc1cc(=O)[nH]c(SCC(=O)N2CCc3ccccc3C2)n1
CCOCCCNC(=O)C1CCN(C(=O)Nc2ccc(C)cc2)CC1
CC(C)Oc1ccc2nnnn2n1
CCCSCC(=O)Nc1ncc2c(n1)-c1ccccc1CC2
C[C@H]1CN([C@@H](C)CO)S(=O)(=O)c2ccc(C#CC3CCCCC3)cc2O[C@@H]1CN(C)Cc1cccnc1
CCc1nc(SCC(=O)N2c3ccccc3Sc3ccccc32)c2ccccc2n1
O=C(c1ccco1)N1CCN(C(=O)N2c3ccccc3Sc3ccccc32)CC1
O=c1[nH]c2ccccc2nc1/C=C/c1ccc(O)cc1
C[C@H]1CN([C@@H](C)CO)C(=O)c2cccc(NC(=O)Nc3ccc(F)cc3)c2O[C@@H]1CN(C)S(=O)(=O)c1cn(C)cn1
C[C@H](NS(=O)(=O)c1ccc2c(c1)OCCCO2)C(=O)N1CCN(Cc2ccccc2)CC1
COc1ccc2c(-c3ccccc3)cc(=O)[nH]c2c1
O=C(c1cc(-c2ccccc2)nc2ccccc12)N1N=C(C(F)F)CC1(O)C(F)F (stereo not drawn)
C=CCn1c(SCC(=O)Nc2ccc(C(=O)O)cc2)nnc1-c1cccnc1
COc1ccc(NC(=O)N[C@@H]2C=C[C@@H](CC(=O)NCc3ccccn3)O[C@@H]2CO)cc1
COc1ccc(C2(NC(C)=O)CCN(C(=O)CCC(=O)O)CC2)cc1
CCN(C(=O)C1CC1)C1CCS(=O)(=O)C1 (stereo not drawn)
CN(c1ncnc(N)c1[N+](=O)[O-])C1CCS(=O)(=O)C1 (stereo not drawn)
COCC(=O)Nc1ccc2c(c1)OC[C@@H](C)N(C(=O)c1ccccn1)C[C@@H](C)[C@@H](OC)CN(C)C2=O
CC1CCCCC1NC(=O)C1CCN(S(=O)(=O)N2CCOCC2)CC1 (stereo not drawn)
C[C@H](CO)N1C[C@H](C)[C@@H](CN(C)CC2CC2)Oc2cc(-c3cccnc3)ccc2S1(=O)=O
CCSc1nnc(NC(=O)CSC2=NCCS2)s1
COc1cccc(N2C(=O)CC(N3CCC(c4nc5ccccc5[nH]4)CC3)C2=O)c1 (stereo not drawn)
O=C(Cc1ccncc1)NCC[C@H]1CC[C@@H](NC(=O)C2CC2)[C@H](CO)O1
CCOC(=O)C1=C(CNCc2ccc(C)cc2)NC(=O)NC1c1cc(C)ccc1C (stereo not drawn)
CCN(CC)S(=O)(=O)c1cccc(-c2nnc(SCc3ncc(-c4ccccc4)o3)n2C)c1
NC(=O)NC(=O)Nc1ccccc1Cl
Cc1nc2ccc(C(=O)Nc3ccccc3Cl)cc2s1
CCN(CC)C(=O)[C@H]1CC(CC(=O)NCc2cccc(C(F)(F)F)c2)C(=O)N2CCc3c([nH]c4ccccc34)[C@]12C (stereo partly drawn)
O=C(CCNC(=O)C1CCN(S(=O)(=O)c2ccc(F)cc2)CC1)NCc1ccccc1Cl
CC(=O)Nc1ccc(S(=O)(=O)N2CCN(c3ccccn3)CC2)cc1
N#Cc1cc2c(=O)n3ccccc3nc2n(Cc2cccnc2)c1=O
O=C1C2C3CCC(C3)C2C(=O)N1CNc1ccc(F)cc1 (stereo not drawn)
O=c1cc(CSc2ccccn2)[nH]c(=O)[nH]1
Cc1nc2[nH]c(=O)c3c(n2n1)NC1=C(C(=O)CC(C)(C)C1)C3c1ccccc1 (stereo not drawn)
O=[N+]([O-])c1ccc(Oc2cccc(F)c2)c2ccncc12
Cc1cccc(S(=O)(=O)N(C)C[C@@H]2OCc3cn(nn3)CCCC(=O)N([C@@H](C)CO)C[C@H]2C)c1
O=C(OCn1ncc(Cl)c(Cl)c1=O)c1ccc(C(F)(F)F)cc1
O=C(NC1CCCN(Cc2ccc(Cl)cc2)C1)c1ccccc1C(F)(F)F (stereo not drawn)
CCc1nc(N)nc(N)c1-c1ccc(Cl)cc1
CCOC(=O)C1CCN(C2=NC(=O)/C(=C/c3ccc(O)cc3)S2)CC1
Cc1cccc2cc(CN(Cc3nnnn3Cc3ccco3)C3CCCC3)c3nnnn3c12
COc1cccc2c1C(CO)N1C(C#N)C3CC(C(=O)O)C(C1C2)N3C (stereo not drawn)
Cc1cccc(-n2c(CNC(=O)c3cccc([N+](=O)[O-])c3C)n[nH]c2=S)c1
COc1cccc(N(CC(=O)N2CCN(Cc3ccccc3)CC2)S(C)(=O)=O)c1
CCC(C)(C)n1nnnc1C(c1cccnc1)N1CCCC(C)C1 (stereo not drawn)
C[C@H](CO)N1C[C@H](C)[C@@H](CN(C)C(=O)C2CCCCC2)Oc2cc(C#Cc3ccncc3)ccc2S1(=O)=O
Cc1cccc(N(CC(=O)NC(C)(C)C)C(=O)CNC(=O)c2cccs2)c1
O=C(Nc1ccc2c(c1)C(=O)N(c1ccccc1)C2=O)c1cccs1
COc1ccc(NC(=O)/C(Cl)=C(/Cl)S(=O)Cc2ccccc2)cn1 (stereo not drawn)
O=C(CNC(=O)c1sc2ccccc2c1Cl)NCc1ccccc1
CN(C)C(=O)C[C@@H]1C=C[C@@H](NS(=O)(=O)c2ccccc2)[C@@H](CO)O1
CO[C@@H]1CN(C)C(=O)c2ccc(NC(=O)Nc3c(C)noc3C)cc2OC[C@H](C)N(CC2CC2)C[C@@H]1C
CCS(=O)(=O)c1ccc(O)c(NC(=O)COc2ccc(Br)cc2)c1
O=C(CSc1nnnn1-c1ccc(F)cc1)NNC(=O)c1ccco1
CC(=O)Nc1ccc(NC(=O)c2cc(=O)c3ccccc3o2)cc1
Cc1cc(=O)[nH]c2c1c(C)nn2C1CCCC1
